Calls of active or inactive are those of the source.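 How the source made its calls: active means calcium activation more than 3 SD above the typical response in the agonist read; inactive means the rest.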
Biological target: Thyrotropin-releasing hormone receptor (Homo sapiens) (UniProt P34981)
Experiment: qHTS for Small Molecule Agonists and Allosteric Enhancers of Human TRH Receptor: Validation Screen for Agonists (AID 493127);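 further: intracellular calcium rise by fluo-8 fluorescence before TRH EC20 addition; 0% is about no effect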
Details: TRH receptor agonist cell assay; at 2 µM; hits give high values
Procedure, shortened: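 Kinetic fluorescence assay of agonist-induced calcium release: overnight-plated TRHR cells, room-temperature fluo-8 loading, baseline then compound addition with per-second reads.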

Chain of Thyrotropin-releasing hormone receptor (Homo sapiens) (P34981 whole entry, looked up): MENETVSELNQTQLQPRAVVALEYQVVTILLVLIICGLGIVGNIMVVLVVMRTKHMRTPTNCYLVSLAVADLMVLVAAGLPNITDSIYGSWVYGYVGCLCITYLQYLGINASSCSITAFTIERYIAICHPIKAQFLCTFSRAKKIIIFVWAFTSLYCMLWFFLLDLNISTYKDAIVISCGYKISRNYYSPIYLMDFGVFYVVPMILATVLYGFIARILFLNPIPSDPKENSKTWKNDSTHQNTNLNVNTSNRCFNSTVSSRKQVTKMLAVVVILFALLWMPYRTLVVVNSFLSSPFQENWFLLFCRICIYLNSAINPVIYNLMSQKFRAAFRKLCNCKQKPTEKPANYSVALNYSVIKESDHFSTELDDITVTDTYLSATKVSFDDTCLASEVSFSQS

Row | SMILES | activation
1 | CC(C)NCC(O)COc1cccc2ccccc12 (stereo unspecified) | 2.25% (inactive)
2 | Fc1ccc(C(OCCCc2cnc[nH]2)c2ccc(F)cc2)cc1 | -5.06% (inactive)
3 | O=C(O)CC1CCCc2ccccc2C1O (stereo unspecified) | 0.625% (inactive)
4 | CCCCCC(O)c1cccc(OCc2ccc3ccccc3n2)c1 (stereo unspecified) | -5.62% (inactive)
5 | Fc1cccc(/C=N/N=C/c2cccc(F)c2)c1 | -7.56% (inactive)
6 | C#CCN1C(C)=C(C(=O)OC)C(c2cccc([N+](=O)[O-])c2)C(C(=O)OCC)=C1C (stereo unspecified) | -10.2% (inactive)
7 | NCCSSCCN | -0.375% (inactive)
8 | CCCCN1CCC(n2c(=O)[nH]c3ccccc32)CC1 | 1% (inactive)
9 | NCCCCCCCCCCN | 0.938% (inactive)
10 | O=C(O)CCCC[C@@H]1CCSS1 | 0.438% (inactive)
11 | NC(=O)C(=O)O | 1% (inactive)
12 | O=c1[nH]c2cc([N+](=O)[O-])c([N+](=O)[O-])cc2[nH]c1=O | 1.31% (inactive)
13 | N=C(N)SCCc1ccc(CCSC(=N)N)cc1 | 1.12% (inactive)
14 | CC(=O)N[C@H](C(=O)O)C(C)(C)SN=O | 0.812% (inactive)
15 | CN1C2CCC1CC(OC(=O)C(O)c1ccccc1)C2 (stereo unspecified) | 1.19% (inactive)
16 | NC[C@@H]1O[C@H](C23CC4CC(CC(C4)C2)C3)Cc2c1ccc(O)c2O | 8.12% (inactive)
17 | CCCCCCCCCCCCCCCC(=O)NCC(COP(=O)([O-])OCC[N+](C)(C)C)OCC (stereo unspecified) | 0.812% (inactive)
18 | CN1CCC[C@H]1c1cccnc1 | 0.5% (inactive)
19 | N#C/C(=C\c1ccc(O)c(O)c1)C(=O)NCc1ccccc1 | 1.31% (inactive)
20 | N#C/C(=C\c1c[nH]c2ccccc12)C(=O)c1ccc(O)c(O)c1 | 0.438% (inactive)
21 | O=C(O)[C@@H]1C[C@H](C(=O)O)N1 | -0.25% (inactive)

From PubChem BioAssay (NCATS)
